# According to PubChem BioAssay:
# Values without a mark were called inactive. Some of the results follow. The source made the active and inactive calls.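 Rule for the calls, unless noted: active = inhibition above a cutoff equal to the mean inhibition of all tested compounds plus 3 SD (cut at about 30% in these data); inactive = the rest.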
# Key:
# [1] = test system: Fam108b (Abhd17b) serine hydrolase [Mus musculus]; assay: mouse Fam108b serine hydrolase inhibitors, confirmation, counter-screen for RBBP9 inhibitor project, biochemical, fluorescence polarization, triplicate (AID 1978;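 active = inhibition above a limit from the primary screen, the mean over all compounds plus 3 SD, cut at about 19% in these data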;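 note: 0% = median of active Fam108b wells and 100% = catalytically dead S170A mutant; inhibitors free the probe so polarization falls as inhibition rises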); details: recombinant Fam108b, FP-Rh probe fluorescence polarization; at 9.51 µM; active compounds read high
# [2] = target: Protein phosphatase methylesterase 1 (Homo sapiens) (UniProt Q9Y570); assay: PME-1 inhibitor activity retest, confirmation, biochemical, fluorescence polarization, FP-Rh probe, triplicate (AID 2171;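 active = inhibition above the hit cutoff set in the earlier primary screen, cut at about 27% in these data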;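 note: 0% = enzyme with DMSO and 100% = wells lacking PME-1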); details: recombinant PME-1, FP-Rh probe fluorescence polarization; at 5.9 µM; active compounds read high
# Chain of Protein phosphatase methylesterase 1 (Homo sapiens) (Q9Y570 whole entry, looked up): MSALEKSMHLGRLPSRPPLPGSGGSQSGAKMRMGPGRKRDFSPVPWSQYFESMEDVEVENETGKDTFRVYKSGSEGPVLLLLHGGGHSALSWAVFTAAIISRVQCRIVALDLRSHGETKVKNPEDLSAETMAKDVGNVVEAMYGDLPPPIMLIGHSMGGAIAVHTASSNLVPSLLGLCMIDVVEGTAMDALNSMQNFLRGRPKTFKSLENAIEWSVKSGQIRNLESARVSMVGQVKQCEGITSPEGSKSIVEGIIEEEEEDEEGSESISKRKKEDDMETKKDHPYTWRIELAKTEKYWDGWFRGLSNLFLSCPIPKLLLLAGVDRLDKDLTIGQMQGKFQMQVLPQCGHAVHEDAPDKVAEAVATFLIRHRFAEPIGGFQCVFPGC
# [3] = target: Serine protease HTRA1 (Homo sapiens) (UniProt Q92743); assay: HTRA1 protease inhibitors, retest, confirmation, biochemical, fluorescence polarization (AID 540248;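 active = mean inhibition over three repeats above a set limit taken from the earlier primary screen, cut at about 37% in these data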;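 note: 0% = HTRA1 with DMSO and 100% = wells lacking HTRA1; inhibitors block probe binding so polarization drops and inhibition rises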); details: recombinant HTRA1, FP-rhodamine activity-based probe, at 5.96 µM, active compounds read high
# [4] = target: Bcl-2-like protein 1 (Homo sapiens) (UniProt Q07817); assay: Bcl-xL inhibitors blocking Bim BH3 binding, confirmation, counter-screen for MCL1 inhibitor project, biochemical, fluorescence polarization (AID 2166); details: GST-Bcl-xL / FITC-Bim BH3 peptide FP binding; at 10.9 µM; active compounds read high
# Chain of Bcl-2-like protein 1 (Homo sapiens) (Q07817 whole entry, looked up): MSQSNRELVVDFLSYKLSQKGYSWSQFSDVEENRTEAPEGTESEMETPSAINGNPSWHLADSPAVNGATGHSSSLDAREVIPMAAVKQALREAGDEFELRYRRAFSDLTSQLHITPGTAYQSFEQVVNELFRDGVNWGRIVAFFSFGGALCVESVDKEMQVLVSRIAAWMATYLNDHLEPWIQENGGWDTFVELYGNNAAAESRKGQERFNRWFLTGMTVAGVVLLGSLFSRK
# [5] = target: Induced myeloid leukemia cell differentiation protein Mcl-1 (Homo sapiens) (UniProt Q07820); assay: inhibitors of MCL1 binding to BIM-BH3, confirmation, biochemical, fluorescence polarization, triplicate (AID 2168;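 active = inhibition above the average of all tested compounds plus 3 SD, cut at about 40% in these data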;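 note: 0% = DMSO wells and 100% = unlabeled Bim-BH3 control peptide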); details: GST-MCL1 / FITC-Bim-BH3 fluorescence polarization; at 10.9 µM; active compounds read high
# Chain of Induced myeloid leukemia cell differentiation protein Mcl-1 (Homo sapiens) (Q07820 whole entry, looked up): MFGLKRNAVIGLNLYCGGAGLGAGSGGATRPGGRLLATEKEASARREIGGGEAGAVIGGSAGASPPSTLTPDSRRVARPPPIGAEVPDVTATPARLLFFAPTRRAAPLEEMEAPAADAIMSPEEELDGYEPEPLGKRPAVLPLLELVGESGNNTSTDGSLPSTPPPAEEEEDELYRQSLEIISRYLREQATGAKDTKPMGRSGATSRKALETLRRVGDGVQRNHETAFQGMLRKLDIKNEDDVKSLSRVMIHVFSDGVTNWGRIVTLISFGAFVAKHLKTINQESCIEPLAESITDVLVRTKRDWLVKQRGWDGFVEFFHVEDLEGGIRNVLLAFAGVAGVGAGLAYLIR
# [6] = target: Protein-arginine deiminase type-4 (Homo sapiens) (UniProt Q9UM07); assay: human PAD4 inhibitors, confirmation, biochemical, fluorescence polarization (AID 488796;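 active = mean inhibition across replicates above the hit cutoff set by the earlier primary screen, cut at about 15% in these data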;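 note: inhibitors block active-site labeling by the probe so polarization falls; 0% = PAD4 with probe and DMSO and 100% = probe without PAD4 enzyme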); details: recombinant PAD4, RCA probe fluorescence polarization; at 6.36 µM; active compounds read high
# Chain of Protein-arginine deiminase type-4 (Homo sapiens) (Q9UM07 whole entry, looked up): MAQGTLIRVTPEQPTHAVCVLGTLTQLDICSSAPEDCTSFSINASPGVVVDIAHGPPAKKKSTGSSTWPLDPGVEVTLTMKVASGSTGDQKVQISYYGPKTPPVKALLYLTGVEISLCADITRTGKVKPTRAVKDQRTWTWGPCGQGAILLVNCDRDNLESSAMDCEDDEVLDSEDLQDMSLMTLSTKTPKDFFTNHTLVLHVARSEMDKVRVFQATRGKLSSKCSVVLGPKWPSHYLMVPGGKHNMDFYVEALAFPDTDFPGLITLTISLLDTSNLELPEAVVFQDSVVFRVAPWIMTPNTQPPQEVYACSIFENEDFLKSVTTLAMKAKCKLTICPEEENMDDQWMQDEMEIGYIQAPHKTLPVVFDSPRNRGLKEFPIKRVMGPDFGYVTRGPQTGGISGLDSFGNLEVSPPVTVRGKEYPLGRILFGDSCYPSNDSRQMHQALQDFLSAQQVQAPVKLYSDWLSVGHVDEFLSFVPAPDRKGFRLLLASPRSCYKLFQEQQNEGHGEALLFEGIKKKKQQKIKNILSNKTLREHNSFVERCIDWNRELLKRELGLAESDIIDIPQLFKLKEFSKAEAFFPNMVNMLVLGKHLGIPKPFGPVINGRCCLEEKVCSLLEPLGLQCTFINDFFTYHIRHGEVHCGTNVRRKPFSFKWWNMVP
# [7] = target: Glutathione S-transferase omega-1 (Homo sapiens) (UniProt P78417); assay: GSTO1 inhibitor hit confirmation, counter-screen for RBBP9 inhibitor project, biochemical, fluorescence polarization, triplicate (AID 2176;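 active = inhibition above the primary screen's cutoff, its mean inhibition plus 3 SD, cut at about 35% in these data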;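 note: loss of polarization as inhibitors block binding of rhodamine sulfonate ester activity probe; 0% = GSTO1 with DMSO and 100% = wells lacking GSTO1 enzyme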); details: recombinant GSTO1, probe fluorescence polarization; at 5.96 µM; active compounds read high
# Chain of Glutathione S-transferase omega-1 (Homo sapiens) (P78417 whole entry, looked up): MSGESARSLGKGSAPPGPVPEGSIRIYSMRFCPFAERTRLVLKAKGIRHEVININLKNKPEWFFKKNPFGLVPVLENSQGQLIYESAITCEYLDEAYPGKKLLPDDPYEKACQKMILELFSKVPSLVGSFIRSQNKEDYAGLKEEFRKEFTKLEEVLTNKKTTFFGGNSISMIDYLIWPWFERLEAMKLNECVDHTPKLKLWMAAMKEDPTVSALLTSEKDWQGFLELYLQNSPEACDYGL
# [8] = KLF5 expression inhibitors, confirmation, DLD-1 cells, luminescence (AID 1834;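 active = inhibition above a set limit taken from the earlier primary screen, cut at about 63% in these data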;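 note: 0% = DMSO wells and 100% = LY294002 at 200 µM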); details: DLD-1 KLF5 promoter firefly luciferase reporter, at 4 µM, active compounds read high
# [9] = cytotoxicity in rat IEC-6 cells, cytotoxicity control for KLF5 inhibitor project, cell-based, luminescence, triplicate (AID 1905; in the data active = inhibition above about 23%;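 note: cells exposed to compounds for 48 hours before viability read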); details: IEC-6 rat intestinal cells, viability luminescence; at 4 µM; active compounds read high
# [10] = compounds interfering with TAMRA-BSA probe, counter-screen for TCR-CD3 interaction inhibitor project, biochemical, fluorescence, TAMRA-labeled BSA (AID 652035; in the data active = inhibition above about 23%;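 note: 0% = buffer low control and 100% = reference high control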); details: TAMRA-labeled BSA probe fluorescence counterscreen; at 9.4 µM; active compounds read high
# [11] = test system: T-cell receptor (TCR)-CD3 interaction, human; assay: TCR-CD3 interaction inhibitors, retest, confirmation, biochemical, fluorescence, TAMRA-labeled TCR probe (AID 652036; in the data active = inhibition above about 19%); details: TAMRA-labeled TCR probe fluorescence binding assay; at 9.4 µM; active compounds read high
# [12] = target: Oxysterols receptor LXR-beta (Homo sapiens) (UniProt P55055); assay: LXR agonists, Gal4 luciferase reporter, confirmation, counter-screen for hcDAF-12 agonist project, cell-based, luminescence, HEK293, H. contortus campaign (AID 743027;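 active = mean percent activation of the reporter above a cutoff set as the average over tested compounds plus their standard deviation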); details: HEK293 Gal4-LXR tk-luc reporter, 24 h, at 6.8 µM, active compounds read high, normalized: DMSO 0%, positive control 100%
# Chain of Oxysterols receptor LXR-beta (Homo sapiens) (P55055 whole entry, looked up, the tested form may be a part): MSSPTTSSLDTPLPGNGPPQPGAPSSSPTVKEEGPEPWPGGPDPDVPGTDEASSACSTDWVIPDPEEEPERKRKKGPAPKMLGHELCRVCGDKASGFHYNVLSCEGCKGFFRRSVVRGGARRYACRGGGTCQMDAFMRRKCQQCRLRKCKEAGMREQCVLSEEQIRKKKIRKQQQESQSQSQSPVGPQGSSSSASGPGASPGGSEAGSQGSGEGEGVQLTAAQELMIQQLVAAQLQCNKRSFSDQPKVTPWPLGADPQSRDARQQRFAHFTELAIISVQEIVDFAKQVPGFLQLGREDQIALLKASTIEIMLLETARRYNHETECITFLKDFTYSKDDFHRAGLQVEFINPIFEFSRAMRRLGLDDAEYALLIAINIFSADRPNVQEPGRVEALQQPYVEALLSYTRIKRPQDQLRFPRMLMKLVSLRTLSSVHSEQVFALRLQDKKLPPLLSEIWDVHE
# [13] = test system: Nuclear hormone receptor DAF-12 (Haemonchus contortus); assay: H. contortus DAF-12 receptor agonists, confirmation, cell-based, luminescence, HEK293, lit1-tk-luc, triplicate (AID 743032;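 active = mean activation across triplicate tests above the threshold derived from the earlier primary screen, cut at about 5.5% in these data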;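 note: 0% = DMSO only wells and 100% = 3 µM Δ7-dafachronic acid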); details: HEK293 hcDAF-12 lit1-tk-luc reporter, at 6.8 µM, active compounds read high, % of Δ7-dafachronic acid response
# [14] = target: (Lyso)-N-acylphosphatidylethanolamine lipase (Mus musculus) (UniProt Q8VD66); assay: ABHD4 inhibitors, retest, confirmation, biochemical, fluorescence polarization, mouse (AID 720658;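 active = mean inhibition across replicates above the hit cutoff set in the primary screen, cut at about 30% in these data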;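 note: 0% = wild-type ABHD4 with DMSO and 100% = catalytically dead S159A mutant with DMSO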); details: purified mABHD4, FP-Rh probe fluorescence polarization; at 8.92 µM; active compounds read high
# Chain of (Lyso)-N-acylphosphatidylethanolamine lipase (Mus musculus) (Q8VD66 whole entry, looked up): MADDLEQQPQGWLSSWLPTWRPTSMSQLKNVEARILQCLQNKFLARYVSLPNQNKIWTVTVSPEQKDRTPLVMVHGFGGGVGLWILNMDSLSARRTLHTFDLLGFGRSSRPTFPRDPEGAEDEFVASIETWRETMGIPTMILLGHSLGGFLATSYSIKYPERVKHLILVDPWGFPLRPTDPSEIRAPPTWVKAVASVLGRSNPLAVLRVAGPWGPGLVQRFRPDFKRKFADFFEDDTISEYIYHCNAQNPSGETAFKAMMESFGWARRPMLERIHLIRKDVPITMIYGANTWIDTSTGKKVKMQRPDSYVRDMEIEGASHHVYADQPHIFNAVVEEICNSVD
# [15] = target: Photoreceptor-specific nuclear receptor (Homo sapiens) (UniProt Q9Y5X4); assay: NR2E3 agonists, confirmation, biochemical, TR-FRET (AID 2379; in the data active = activation above about 20%); details: cell-free NR2E3 corepressor release, 5 h, at 3.98 µM, active compounds read high
# [16] = target: Platelet-activating factor acetylhydrolase (Homo sapiens) (UniProt Q13093); assay: pPAFAH (PLA2G7) enzyme inhibitors, confirmation, biochemical, fluorescence polarization, human (AID 463230;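 active = mean inhibition of the triplicate above the hit cutoff set for the earlier primary screen, cut at about 25% in these data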;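 note: 0% = enzyme with DMSO and 100% = wells lacking pPAFAH enzyme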); details: recombinant pPAFAH, FP-Rh probe fluorescence polarization; at 3.39 µM; active compounds read high
# Chain of Platelet-activating factor acetylhydrolase (Homo sapiens) (Q13093 whole entry, looked up): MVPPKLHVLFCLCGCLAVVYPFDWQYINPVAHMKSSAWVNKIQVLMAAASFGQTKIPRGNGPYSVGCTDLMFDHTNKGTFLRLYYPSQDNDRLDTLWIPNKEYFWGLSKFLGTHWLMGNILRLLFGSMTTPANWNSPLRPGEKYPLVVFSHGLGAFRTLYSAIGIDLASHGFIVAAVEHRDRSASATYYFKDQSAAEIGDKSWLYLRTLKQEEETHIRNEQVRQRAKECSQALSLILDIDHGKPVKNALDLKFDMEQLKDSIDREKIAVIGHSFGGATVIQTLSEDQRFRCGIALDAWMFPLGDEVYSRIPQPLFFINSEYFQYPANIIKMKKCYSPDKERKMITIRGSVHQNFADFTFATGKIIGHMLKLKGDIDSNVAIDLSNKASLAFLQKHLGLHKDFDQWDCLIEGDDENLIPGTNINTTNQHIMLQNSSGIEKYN
# [17] = target: Peroxisome proliferator-activated receptor gamma (Homo sapiens) + Nuclear receptor corepressor 2 (Homo sapiens) (UniProt P37231+Q9Y618); assay: agonists of PPARg-NCOR2 corepressor interaction, counter-screen for NR2E3 agonist project, biochemical, TR-FRET (AID 504787; in the data active = inhibition above about 20%;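 note: 0% = DMSO vehicle and 100% = wells without protein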); details: TR-FRET PPARg-NCOR2 coregulator interaction, at 3.98 µM, active compounds read high
# [18] = target: Lytic switch protein BZLF1 (Epstein-Barr virus (strain B95-8)) (UniProt P03206); assay: EBV Zta binding to ZRE DNA, inhibitors, confirmation, biochemical, fluorescence polarization, triplicate (AID 2361;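 active = mean inhibition across triplicate runs above the hit threshold derived for the original primary screen, cut at about 33% in these data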;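 note: 0% = Zta with DMSO and 100% = wells lacking Zta protein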); details: at 11.1 µM, active compounds read high
# Chain of Lytic switch protein BZLF1 (Epstein-Barr virus (strain B95-8)) (P03206 whole entry, looked up): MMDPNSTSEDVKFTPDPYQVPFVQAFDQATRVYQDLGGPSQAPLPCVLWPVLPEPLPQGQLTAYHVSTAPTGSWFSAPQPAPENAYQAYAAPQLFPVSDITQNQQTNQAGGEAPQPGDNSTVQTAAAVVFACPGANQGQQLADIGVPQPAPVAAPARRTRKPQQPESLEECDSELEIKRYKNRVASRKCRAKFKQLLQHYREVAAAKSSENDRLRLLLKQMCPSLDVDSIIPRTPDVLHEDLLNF
# [19] = test system: Epstein-Barr virus nuclear antigen 1 (EBNA-1), Human herpesvirus 4; assay: EBNA-1 DNA-binding inhibition, counter-screen for ZTA inhibitor project, biochemical, fluorescence polarization (AID 2362; call rule not given here); details: at 14.8 µM, active compounds read high
# [20] = target: Nuclear receptor coactivator 3 (Homo sapiens) (UniProt Q9Y6Q9); assay: SRC3 coactivator transcriptional activity inhibitors, confirmation, cell-based, luminescence, quadruplicate (AID 588792;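 active = mean inhibition over 43.08%, the solvent-only control mean plus 3 SD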;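 note: 0% = DMSO treated cells and 100% = gossypol at 36 µM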); details: HEK293 GAL4-SRC3 luciferase reporter, at 3.6 µM, active compounds read high
# Chain of Nuclear receptor coactivator 3 (Homo sapiens) (Q9Y6Q9 whole entry, looked up, the tested form may be a part): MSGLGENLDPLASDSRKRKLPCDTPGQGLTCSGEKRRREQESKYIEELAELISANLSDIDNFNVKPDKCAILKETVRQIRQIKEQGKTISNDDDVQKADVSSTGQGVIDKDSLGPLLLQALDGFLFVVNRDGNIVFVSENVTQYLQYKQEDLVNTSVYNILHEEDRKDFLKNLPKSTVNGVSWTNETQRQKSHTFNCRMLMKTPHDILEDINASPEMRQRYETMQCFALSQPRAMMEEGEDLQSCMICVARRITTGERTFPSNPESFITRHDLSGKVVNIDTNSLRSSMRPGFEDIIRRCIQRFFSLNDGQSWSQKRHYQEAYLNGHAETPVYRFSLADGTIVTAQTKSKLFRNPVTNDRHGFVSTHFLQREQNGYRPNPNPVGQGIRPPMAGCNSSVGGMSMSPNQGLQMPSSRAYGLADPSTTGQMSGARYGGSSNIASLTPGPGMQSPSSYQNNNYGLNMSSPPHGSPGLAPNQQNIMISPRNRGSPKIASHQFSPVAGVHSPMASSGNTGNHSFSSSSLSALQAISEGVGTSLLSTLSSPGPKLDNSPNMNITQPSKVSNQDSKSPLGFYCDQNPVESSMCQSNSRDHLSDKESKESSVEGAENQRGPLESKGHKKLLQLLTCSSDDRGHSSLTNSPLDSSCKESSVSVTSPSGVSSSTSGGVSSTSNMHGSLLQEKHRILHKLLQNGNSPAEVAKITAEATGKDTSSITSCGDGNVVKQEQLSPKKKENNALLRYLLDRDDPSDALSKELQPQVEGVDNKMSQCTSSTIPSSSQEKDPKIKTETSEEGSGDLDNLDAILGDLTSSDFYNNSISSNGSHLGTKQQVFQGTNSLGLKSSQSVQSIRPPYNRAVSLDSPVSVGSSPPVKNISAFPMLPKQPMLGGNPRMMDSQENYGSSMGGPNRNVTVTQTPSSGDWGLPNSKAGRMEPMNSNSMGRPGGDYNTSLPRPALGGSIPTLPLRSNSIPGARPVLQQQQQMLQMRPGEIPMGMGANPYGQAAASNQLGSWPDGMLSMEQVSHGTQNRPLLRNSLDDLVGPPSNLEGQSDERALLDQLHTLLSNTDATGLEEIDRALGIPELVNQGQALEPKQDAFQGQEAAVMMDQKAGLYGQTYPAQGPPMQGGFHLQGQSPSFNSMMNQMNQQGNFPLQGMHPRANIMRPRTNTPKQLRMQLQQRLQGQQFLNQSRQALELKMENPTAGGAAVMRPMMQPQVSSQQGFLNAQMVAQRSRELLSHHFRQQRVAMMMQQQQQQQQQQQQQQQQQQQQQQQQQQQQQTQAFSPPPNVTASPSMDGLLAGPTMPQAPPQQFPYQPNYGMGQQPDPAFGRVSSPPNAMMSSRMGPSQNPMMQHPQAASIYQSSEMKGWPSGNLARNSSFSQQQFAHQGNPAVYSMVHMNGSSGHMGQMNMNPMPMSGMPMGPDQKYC
# [21] = test system: transactivating tegument protein VP16 (Human herpesvirus 1), Gal4-VP16 luciferase reporter; assay: VP16 transactivation inhibitors, counter-screen for SRC3 inhibitor project, cell-based, luminescence, high throughput (AID 588794; in the data active = inhibition above about 30%); details: mammalian cells, VP16-driven luciferase reporter luminescence; at 3.6 µM; active compounds read high
# [22] = target: Nuclear receptor coactivator 1 (Homo sapiens) (UniProt Q15788); assay: SRC1 coactivator transcriptional activity inhibitors, confirmation, cell-based, luminescence, quadruplicate (AID 588820;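 active = mean inhibition above 46.68%, the untreated control wells mean plus 3 SD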;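 note: 0% = DMSO wells and 100% = gossypol 36 µM treated wells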); details: HEK293 GAL4-SRC1 luciferase reporter, at 3.6 µM, active compounds read high
# [23] = VP16 transactivation inhibitors, counter-screen for SRC1 inhibitor project, cell-based, luminescence, high throughput (AID 588824; in the data active = inhibition above about 25%); details: cell-based VP16 transactivation luciferase luminescence; at 3.6 µM; active compounds read high
structure (smiles),measurement,setting,value
COc1ccc(NS(=O)(=O)c2cc(NC(=O)CC(=O)c3ccc([N+](=O)[O-])cc3)ccc2C)cc1,inhibition,[1],44.3% (active)
same,inhibition,[2],-1.55%
same,inhibition,[3],28.7%
Cc1ccc(C2Nc3cccc4cccc(c34)N2)cc1,inhibition,[4],13.9%
same,inhibition,[5],13.8%
Oc1ccc(C2Nc3cccc4cccc(c34)N2)cc1,inhibition,[1],14.4%
same,inhibition,[2],12.9%
O=C(CCn1c(SCC(=O)c2ccccc2)nc2ccccc2c1=O)NCc1ccc(F)cc1,inhibition,[1],-13.1%
same,inhibition,[6],-0.06%
O=C(C1=C(O)C(=O)N(c2ncccn2)C1c1cccs1)c1ccco1 (centres undefined),inhibition,[4],59.5% (active)
same,inhibition,[5],88.2% (active)
CC[N+](C)(CC)CCC[n+]1c(-c2ccccc2)c2cc(N)ccc2c2ccc(N)cc21,inhibition,[1],61.8% (active)
same,inhibition,[7],85.8% (active)
COc1ccc(/C=C/C(=O)OCC(=O)Nc2cccc(Oc3ccccc3)c2)c(OC)c1,inhibition,[1],47.3% (active)
CN(NC(=O)c1ccccc1F)c1nc(C(F)(F)F)nc2ccccc12,inhibition,[8],77% (active)
same,inhibition,[9],59.6% (active)
same,inhibition,[10],4.94%
same,inhibition,[11],2.71%
CCCn1c(O)c(CN2CCCC(C)C2)c(C)c(C#N)c1=O (centres undefined),inhibition,[4],36.2% (active)
same,inhibition,[5],39.3%
Nc1ccc2nn(-c3ccc(Cl)cc3)nc2c1,inhibition,[8],-145%
same,inhibition,[9],4.57%
same,activation,[12],1.78%
same,activation,[13],9.23% (active)
Clc1ccccc1CSc1nnc(-c2ccco2)c(-c2ccco2)n1,inhibition,[1],1%
same,inhibition,[7],23.6%
same,inhibition,[3],2.03%
same,inhibition,[14],27.6%
O=C(Nc1ccc(-c2csc(Nc3cccc(C(F)(F)F)c3)n2)cc1)c1cccc(C(F)(F)F)c1,inhibition,[1],33.6% (active)
COCCNC(=O)Nc1ccc2nc(-c3ccco3)c(-c3ccco3)nc2c1,inhibition,[1],17.4%
same,inhibition,[4],104% (active)
same,inhibition,[5],136% (active)
same,inhibition,[7],64.7% (active)
same,activation (reported as inhibition),[15],-0.99%
same,inhibition,[16],33.1% (active)
same,inhibition,[6],1.02%
same,inhibition,[17],-6.1%
same,inhibition,[10],-14.8%
same,inhibition,[11],41.6% (active)
CN(C)c1ccc(Nc2c3c4c(cccc4n(C)c2=O)C(=O)c2ccccc2-3)cc1,inhibition,[4],80.1% (active)
same,inhibition,[5],91.2% (active)
Cc1ccc(C(=O)NC(=S)Nc2ccc(N3CCOCC3)cc2)cc1,inhibition,[4],8.63%
same,inhibition,[5],8.72%
COc1ccc(Cl)cc1NC(=O)CCS(=O)(=O)c1ccc(Br)cc1,inhibition,[4],6.91%
same,inhibition,[5],46.5% (active)
CN1C(=O)/C(=C/c2ccco2)SC1=Nc1cccc(C(=O)O)c1,inhibition,[4],93% (active)
same,inhibition,[5],125% (active)
same,inhibition,[18],-7.94%
same,inhibition,[19],0.8%
COc1ccc(Nc2cc(Cl)ccc2C(=O)O)cn1,inhibition,[4],38.7% (active)
same,inhibition,[5],53.5% (active)
COc1cc([C@H](Cc2ccccc2)NC(C)=O)oc(=O)c1,inhibition,[4],37.8% (active)
same,inhibition,[5],40.9% (active)
O=C(C[n+]1cc(Br)cc2ccccc21)c1ccc(F)cc1,inhibition,[4],23%
same,inhibition,[5],22.2%
COC(=O)[C@H]1[C@H]2C[C@H]3c4[nH]c5ccccc5c4CCN3C[C@@H]2CC[C@@H]1O,inhibition,[4],88.6% (active)
same,inhibition,[5],112% (active)
same,inhibition,[18],22.7%
same,inhibition,[19],-1.66%
CCOC(=O)c1cc2n(c1N)-c1ccccc1C2=O,inhibition,[4],91.1% (active)
same,inhibition,[5],106% (active)
Cn1c2ccccc2c(=O)c2c(=O)n(Cc3ccco3)c(COc3ccccc3)nc21,inhibition,[4],38.4% (active)
same,inhibition,[5],60.8% (active)
N/C(=N\OC(=O)CCc1ccccc1)c1ccc(Cl)cc1,inhibition,[4],1.43%
same,inhibition,[5],-0.05%
CCCN1CC=C2C(C#N)=C(N)C(C#N)(C#N)C(c3cc(OC)ccc3OC)C2C1 (centres undefined),inhibition,[4],35.6% (active)
same,inhibition,[5],35.4%
Cc1ccc(S(=O)(=O)C(C#N)c2nc3ccccc3nc2N2CCCC2)cc1C (centres undefined),inhibition,[4],74.9% (active)
same,inhibition,[5],82.8% (active)
same,inhibition,[7],26.5%
CC(C)(C)OC(=O)NCCCC1=CC2=CC(=O)C(C)(OC(=O)c3ccco3)C(=O)C2=CO1 (centres undefined),inhibition,[4],26.3%
same,inhibition,[5],36.3%
O=C(O)c1ccccc1N=N/C(=N/Nc1cc(S(=O)(=O)O)ccc1O)c1ccccc1,inhibition,[4],29.1%
same,inhibition,[5],69.6% (active)
O=C1c2ccccc2C(=O)c2c1cccc2N1CCN(CCO)CC1,inhibition,[4],43.9% (active)
same,inhibition,[5],58.3% (active)
COC(=O)c1sc(NC(=S)NC(=O)c2ccc(C)cc2)nc1C,inhibition,[4],12.1%
same,inhibition,[5],19.3%
C=CCNc1nnc(SCC(=O)N2CCCCC2)c2ccccc12,inhibition,[4],55.6% (active)
same,inhibition,[5],67.8% (active)
Oc1ccc2ccccc2c1N=Nc1nccs1,inhibition,[4],-28.4%
same,inhibition,[5],-52.8%
same,inhibition,[7],24.3%
same,inhibition,[3],52.2% (active)
same,inhibition,[20],45.8% (active)
same,inhibition,[21],46.5% (active)
same,inhibition,[22],29.6%
same,inhibition,[23],55.1% (active)
same,inhibition,[14],64.9% (active)
